HIF activator = HIF pathway transcriptional activation | U2OS HRE-luciferase reporter, luminescence; normalized: DMSO 0%, desferrioxamine 100% | activation, % at 7.5 µM (by protocol) | 300,000 tested, 0.32% active;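 active = mean activation of at least 10% of the iron chelator positive control signal, with at least half of replicates also reaching 10%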
Platelet DG rel = platelet dense granule release activity. human platelet-rich plasma, SFLLRN dense granule ATP release, luminescence. inhibition, %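 (compounds screened at 7.5 µM in platelet-rich plasma)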. 300,000 tested, 0.22% active;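 active = mean replicate score, as percent of positive control, at or above 50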
pCIP destab = lowers stability of the mouse p/CIP coactivator protein | Q05BA5 | 290,000 tested, 0.01% active | F442A p/CIP-EGFP cells, EGFP fluorescence, 16 h | decrease of EGFP signal, % at 10 µM;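 active = EGFP signal decrease of at least 30% at 10 µM or well 3 SD below plate mean, unless failing retest; inactive = the rest, including hits failing retest or dose response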
AHR activator = human AHR activation. AID 2796. activation, % at 5 µM. P35869. AHR-responsive luciferase reporter cells, luminescence. 320,000 tested, 2.5% active; in the data active = activation above about 47%
PolyA inhibitor = yeast polyadenylation inhibition. 300,000 tested, 0.02% active. S. cerevisiae SKY197-pL101 polyadenylation reporter, beta-gal luminescence; efflux-impaired pdr1/pdr3 knockout yeast; score 100 = 6 SD above DMSO. activity score, % at 12 µM;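 active = lowest replicate activity score at least 50, where 100 means six control SD above control mean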;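 note: yeast exposed to compound for 9 h at 30 °C; higher score means more reporter readthrough which indicates perturbed polyadenylation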
A number is an active result. Sampled rows, rich in hits. Any-hit rate of the full collection: about 2.8%.

Results for COc1cccc(-n2c(CN3CCN(C)CC3)nc3ccc([N+](=O)[O-])cc3c2=O)c1 ?
HIF activator: inactive; Platelet DG rel: inactive; pCIP destab: inactive; AHR activator: inactive; PolyA inhibitor: inactive

How did C/C(=N\Nc1cccc2ccccc12)c1c(O)n(Cc2ccccc2)c(=O)[nH]c1=O do in these assays?
HIF activator: inactive; Platelet DG rel: inactive; pCIP destab: inactive; AHR activator: 51; PolyA inhibitor: inactive

How did Cc1cccc(OCCn2cccc2/C=C2/C(=O)NC(=O)N(Cc3ccco3)C2=O)c1 do in these assays?
HIF activator: 592; Platelet DG rel: inactive; pCIP destab: inactive; AHR activator: inactive; PolyA inhibitor: inactive

How did COc1ccc2c3c([nH]c2c1)C(C)=NCC3 do in these assays?
HIF activator: inactive; Platelet DG rel: inactive; pCIP destab: inactive; AHR activator: 50; PolyA inhibitor: inactive

How did Cc1oc(-c2ccc(F)cc2F)nc1CN1C[C@@H]2C[C@@H](C1)c1cccc(=O)n1C2 do in these assays?
HIF activator: inactive; Platelet DG rel: inactive; pCIP destab: inactive; AHR activator: inactive; PolyA inhibitor: inactive

Results for O=c1c2ccccc2nc(-c2cccs2)n1-c1ccccc1 ?
HIF activator: inactive; Platelet DG rel: inactive; pCIP destab: inactive; AHR activator: inactive; PolyA inhibitor: inactive

Results for O=C1NC(=O)N(Cc2ccco2)C(=O)/C1=C\c1cccn1CCOc1ccc(Cl)cc1 ?
HIF activator: inactive; Platelet DG rel: inactive; pCIP destab: inactive; AHR activator: inactive; PolyA inhibitor: inactive

How did CC(=O)Nc1ccc(OC(=O)N(C)c2ccccc2)cc1 do in these assays?
HIF activator: inactive; Platelet DG rel: 53; pCIP destab: inactive; AHR activator: inactive; PolyA inhibitor: inactive

How did O=C(c1ccc2c(c1)OCO2)C1CCCN(Cc2c(F)cccc2Cl)C1 (stereo not drawn) do in these assays?
HIF activator: inactive; Platelet DG rel: inactive; pCIP destab: inactive; AHR activator: 48; PolyA inhibitor: inactive

What do the screens show for `CCNc1nc(Cl)nc(NC(C)C)n1`?
HIF activator: inactive; Platelet DG rel: 56; pCIP destab: inactive; AHR activator: inactive; PolyA inhibitor: inactive

Results for Cc1ccc2c(c1N)C(=O)c1ccccc1C2=O ?
AHR activator: 73

Results for Cc1cccc(NC(=O)COC(=O)c2cc(C)n(C3CC3)c2C)c1 ?
AHR activator: inactive

What do the screens show for `CC(C)(C)C(=O)NC1CCSC1=O` (stereo not drawn)?
HIF activator: inactive; Platelet DG rel: inactive; pCIP destab: inactive; AHR activator: inactive; PolyA inhibitor: inactive

What do the screens show for `CCOC(=O)c1c(C)n(Cc2ccccc2)c2ccc(OCC(O)Cn3nc(C)cc3C)cc12` (stereo not drawn)?
pCIP destab: inactive; AHR activator: 55

What do the screens show for `COc1cc2c(cc1OC)-c1c3c(cc4c1[C@@H](C2)N(C)CC4)OCO3`?
HIF activator: inactive; Platelet DG rel: inactive; pCIP destab: inactive; AHR activator: 55; PolyA inhibitor: inactive

How did NC(N)=N/N=C/c1cn(-c2ccccc2)nc1-c1cccs1 do in these assays?
HIF activator: inactive; Platelet DG rel: inactive; pCIP destab: inactive; AHR activator: 50; PolyA inhibitor: inactive

What do the screens show for `COc1ccccc1-n1c(Cc2ccccc2)nc2ccccc2c1=O`?
HIF activator: inactive; Platelet DG rel: inactive; pCIP destab: inactive; AHR activator: inactive; PolyA inhibitor: inactive

What do the screens show for `Brc1ccc2c(c1)C(OC1CN3CCC1CC3)c1ccccc1CS2` (stereo not drawn)?
HIF activator: inactive; Platelet DG rel: inactive; pCIP destab: inactive; AHR activator: inactive; PolyA inhibitor: inactive

How did CC1=NCCc2c1[nH]c1cc(O)ccc21 do in these assays?
AHR activator: inactive

Results for C/C(=N\NC(=O)c1ccccc1)c1c(O)n(Cc2ccccc2)c(=O)[nH]c1=O ?
HIF activator: inactive; Platelet DG rel: inactive; pCIP destab: inactive; AHR activator: inactive; PolyA inhibitor: inactive

Results for N[C@@H](Cc1c[nH]c2ccccc12)c1nnc(SCc2ccccc2)o1 ?
HIF activator: inactive; Platelet DG rel: inactive; pCIP destab: inactive; AHR activator: 74; PolyA inhibitor: inactive

What do the screens show for `COC(=O)C1=C(c2ccc(F)cc2OCc2ccccc2)C[C@@H]2CC[C@H]1N2C(=O)NCCN1CCOCC1`?
AHR activator: inactive

What do the screens show for `CC(C)=CCSc1nnc([C@@H](N)Cc2c[nH]c3ccccc23)o1`?
HIF activator: 18; Platelet DG rel: inactive; pCIP destab: inactive; AHR activator: inactive; PolyA inhibitor: inactive

Compound activity deposited in PubChem by several laboratories.
